In PubChem BioAssay AID1117283 (Broad Institute, 2014):
Measured potencies and affinities stand elsewhere. Unmarked numbers belong to inactive results.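 Rule for the calls: active = fluorescent signal decreased by at least 40%; inconclusive = no clear call, values can overlap the other calls; inactive = the rest, including activity opposite to the expected direction.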

Assay: fibronectin fibrillogenesis inhibitors in fibroblasts, dose response, AH1F cells, Alexa488-fibronectin fluorescence, cherry-pick, set 2 (AID 1117283);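 note: AH1F fibroblasts given Alexa488-labelled fibronectin at 24 nM final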
Details: Alexa488-fibronectin deposition fluorescence, overnight; series mostly up to 35 µM; activity change, negative = inhibition: at the top concentration

Row | SMILES | activity change, negative = inhibition
1 | Cc1cc(C)n2ncc(C(=O)NCc3ccc(Cl)cc3)c2n1 | -4.65%
2 | CCOC(=O)c1cnc(SCc2nc(N)nc(Nc3ccc(OC)cc3)n2)nc1N | 3.31%
3 | CC(C)(C)[S@](=O)N1Cc2cc(C(=O)NCc3ccccc3F)nc(-c3cccc(-c4cncnc4)c3)c2[C@@H]1CCO | 7.09%
4 | CO[C@H]1CN(C)C(=O)c2cc(NC(=O)Nc3ccc(Cl)c(Cl)c3)ccc2OC[C@H](C)NC[C@H]1C | -2.19%
5 | Cc1ccc(-c2nc3ncccc3o2)cc1NC(=O)c1ccco1 | 7.73%
6 | C[C@H](O)C#Cc1ccc2c(c1)O[C@@H](CN(C)C)[C@H](C)CN([C@@H](C)CO)S2(=O)=O | -3.5%
7 | COC(=O)C[C@@H]1CC[C@@H]2[C@@H](COc3ccc(NC(=O)Cc4cccs4)cc3C(=O)N2C)O1 | -6.16%
8 | O=C(Nc1ccccc1F)N1C[C@@H]2[C@H](c3ccccc31)[C@H](CO)N2C(=O)C1CC1 | 2.39%
9 | COc1ccccc1N(CC(=O)N(CC(C)C)CC(C)C)S(=O)(=O)c1cccs1 | 2.52%
10 | CO[C@H]1CN(C)C(=O)c2ccc(NC(=O)Nc3ccc(Cl)c(Cl)c3)cc2OC[C@H](C)NC[C@@H]1C | -11%
11 | N#Cc1ccc(-c2ccc3c(c2)[C@@H]2[C@@H](CCN2S(=O)(=O)c2cccc(F)c2)[C@H](CO)N3)cc1 | -5.91%
12 | CO[C@H]1CN(C)C(=O)c2ccc(NC(=O)c3ccc(-c4ccccc4)cc3)cc2OC[C@@H](C)NC[C@H]1C | 2.37%
13 | CO[C@H]1CN(C)C(=O)c2ccc(NC(=O)Nc3cc(Cl)cc(Cl)c3)cc2OC[C@H](C)NC[C@@H]1C | 9.25%
14 | CO[C@H]1CN(C)C(=O)c2ccc(NC(=O)c3ccc(-c4ccccc4)cc3)cc2OC[C@H](C)NC[C@H]1C | 4.53%
15 | COc1ncccc1C(=O)NC1CCCc2c1cnn2-c1ccc(C)c(C)c1 (stereo unspecified) | -5.54%
16 | CC1(C)Cc2c(C#N)c(SCC(=O)c3ccccc3)nc(N3CCOCC3)c2CS1 | -6.32%
17 | Cc1ccc(O)c(-c2cc(-c3cccc(Br)c3)n[nH]2)c1 | 6.22%
18 | COC(=O)C[C@@H]1CC[C@H]2[C@@H](COc3ccc(NC(=O)Cc4cccs4)cc3C(=O)N2C)O1 | 1.52%

Row | SMILES | activity change, negative = inhibition
19 | COC(=O)c1cn(CC(=O)NCc2ccco2)c2ccccc12 | -4.91%
20 | C[C@H]1CN([C@@H](C)CO)C(=O)c2cccc(NC(=O)Nc3ccc(C(F)(F)F)cc3)c2O[C@H]1CN(C)C(=O)Nc1cccc2ccccc12 | 9.1%
21 | Cc1cccc(NC(=O)c2ccc(S(=O)(=O)N3CCCCC3)cc2)n1 | -4.63%
22 | Cc1ccc(N(CC(=O)NCc2ccco2)S(=O)(=O)c2ccccc2)cc1 | -11.7%
23 | CN(C)C(=O)c1ccc(-c2ccc3c(c2)[C@H]2[C@H](CCN2C(=O)c2ccc(F)cc2)[C@@H](CO)N3C)cc1 | 9.06% [at 30 µM]
24 | COc1cccc(-c2ccc3c(c2)[C@@H]2[C@@H](CCN2S(=O)(=O)c2cccc(OC)c2)[C@H](CO)N3)c1 | -8.42%
25 | Cc1oc2ccc(O)cc2c1C(=O)c1ccc(Br)cc1 | -1.43%
26 | CO[C@H]1CN(C)C(=O)c2cc(NC(=O)Nc3ccc(Cl)c(Cl)c3)ccc2OC[C@@H](C)NC[C@@H]1C | -5.32%
27 | C[C@H]1CN([C@@H](C)CO)C(=O)c2cc(-c3ccccc3)cnc2O[C@@H]1CN(C)Cc1ccccc1 | -1.31%
28 | COc1cccc(-c2ccc3c(c2)[C@H]2[C@H](CCN2S(=O)(=O)c2cccc(OC)c2)[C@@H](CO)N3)c1 | -7.16%
29 | CCCCNC(=O)Nc1nc2ccc(CC)cc2s1 | -3.71%
30 | C[C@H]1CN([C@@H](C)CO)C(=O)c2cc(-c3ccccc3)cnc2O[C@@H]1CN(C)C(=O)c1cccc(F)c1 | -6.59%
31 | COCC(=O)Nc1ccc2c(c1)C(=O)N(C)[C@@H]1CC[C@H](CC(=O)NCc3ccccc3Cl)O[C@@H]1CO2 | -0.399%
32 | Cc1cccc(NC(=O)c2ccc(C3SCC(=O)N3CCc3ccccc3)cc2)c1 (stereo unspecified) | -5.88%
33 | CC(C)(C)[S@@](=O)N1Cc2cc(C(=O)NCc3ccccc3F)nc(-c3cccc(-c4ccncc4)c3)c2[C@H]1CCO | 5.11%
34 | OC(CNC1CCCc2ccccc21)COc1c(Cl)cccc1Cl (stereo unspecified) | 1.93%
35 | N#C[C@@H]1[C@H](c2ccccc2C2=CCCCC2)[C@H](CO)N1S(=O)(=O)c1ccccc1 | -8.31%
36 | COc1ccc(-c2oc3ncnc(NCCCN4CCOCC4)c3c2-c2ccc(OC)cc2)cc1 | -3.3%
